Shown are actives, neighbours in structure and some others; about 2.8% of the full set was active somewhere.
SMARCA2 act: SMARCA2 (BRM) function activators, primary screen, cell-based, luminescence, high throughput; MG213 cells, MMTV-luciferase reporter, dexamethasone, overnight; activation, % at 9.1 µM; AID 652017, 2013; actives 1% (n = 370,000); in the data active means activation above about 7.8%;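 further: 0% = vehicle wells and 100% = reference activator wells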
MsrA act: bovine MsrA enzyme activators, primary screen, biochemical, absorbance, HTS. Methionine sulfoxide reductase A (Bos taurus). purified bovine MsrA, absorbance read-out. activation, % at 10.6 µM. actives 0.3% (n = 360,000); in the data active means activation above about 7.5%;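 further: 0% = vehicle and 100% = reference activator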
MsrA inh: bovine MsrA enzyme inhibitors, primary screen, biochemical, absorbance, HTS | Methionine sulfoxide reductase A (Bos taurus) | purified bovine MsrA, absorbance read-out | inhibition, % at 15.5 µM | actives 0.75% (n = 360,000); in the data active means inhibition above about 4.5%;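 further: 0% = vehicle wells with enzyme and 100% = reference inhibitor wells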
proKLK7 act: proKLK7 zymogen activators, primary screen, biochemical, fluorescence intensity | Kallikrein-7 (Homo sapiens), P49862 | purified proKLK7, EDANS-DABCYL substrate fluorescence; 100% is mature enzyme control, 0% vehicle | activation, % at 7 µM | actives 0.9% (n = 370,000) | AID 652039, 2013;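 active means activation above the mean of all tested compounds plus 3 SD, computed per campaign excluding outliers beyond control limits, cut at about 13% in these data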
Target sequence (P49862 whole entry, looked up): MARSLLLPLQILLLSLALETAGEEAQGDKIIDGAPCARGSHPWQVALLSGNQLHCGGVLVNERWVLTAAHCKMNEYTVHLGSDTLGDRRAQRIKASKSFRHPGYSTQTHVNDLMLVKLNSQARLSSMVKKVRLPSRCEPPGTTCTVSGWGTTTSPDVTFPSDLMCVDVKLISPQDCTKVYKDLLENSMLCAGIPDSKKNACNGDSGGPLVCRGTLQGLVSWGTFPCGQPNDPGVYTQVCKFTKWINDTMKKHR
KLK7 act conf: proKLK7 zymogen activators, confirmation, biochemical, fluorescence intensity, triplicate; purified proKLK7, EDANS-DABCYL substrate fluorescence; scaled: vehicle 0, mature enzyme 100; actives 68% (n = 3,200); activation, % at 7 µM; shares compounds with proKLK7 act;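 active means activation, as change over the incubation, above the mean of all tested compounds plus 3 SD, cut at about 13% in these data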
EDANS-DABCYL int: EDANS-DABCYL substrate optical interference, artefact control for kallikrein-7 zymogen activator project, biochemical, fluorescence intensity, high throughput; shares compounds with proKLK7 act; no enzyme, 4 h; solvent 0%, active enzyme control 100%; activation, % at 7 µM; actives 80% (n = 3,200); AID 686952, 2013;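 active means activation above the all-compound mean plus 3 SD, ignoring values outside control-based bounds, cut at about 4.8% in these data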;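 further: value is the 4 h activation minus the activation read at time zero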
K7 EDANS ctr: EDANS fluorescence interference in dose response, no enzyme; shares compounds with proKLK7 act; EDANS-DABCYL peptide fluorescence interference; EC50, µM; actives 20% (n = 250); AID 720493;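 active means compounds that raise the fluorescence signal in this interference counterscreen, with EC50 at or below 10 µM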;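 further: intact quenched peptide substrate alone read at 355 nm excitation and 520 nm emission; signal is fluorescence gain from T0 to T4 after four hours at room temperature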
The depositor's hits bear a star; / = no result shown.

SMILES	SMARCA2 act	MsrA act	MsrA inh	proKLK7 act	KLK7 act conf	EDANS-DABCYL int	others
O=C(c1cccn2c(=O)c3ccccc3nc12)N1CCC2(CC1)OCCO2	0.2	-4.8	3.4	39.8*	41.6*	49.2*
O=C1C2CC=CCC2C(=O)N1SC(Cl)(Cl)Cl (stereo unspecified)	1.5	/	0.0	-0.1	/	/
O=C(c1n[nH]c(=O)c2ccccc12)N1CCC2(CC1)OCCO2	-1.1	-1.1	0.9	-1.0	/	/
C[C@H](NC(=O)OCc1ccccc1)[P+](=O)O	-1.5	/	/	0.1	/	/
COc1cc2c(cc1OC)CC[N+](C)=C2	1.6	-10.0	0.9	42.8*	57.7*	52.6*
Cc1cc(=O)oc2cc(OCC(=O)N3CCN(C(C)c4ccccc4)CC3)c(Cl)cc12 (stereo unspecified)	-1.5	-1.1	1.6	37.7*	63.1*	75.2*
COCCN1Cc2cc(=O)n3c([nH]c4ccccc43)c2C1=N	5.0	-0.5	2.0	22.1*	18.9*	-8.0	K7 EDANS ctr=>69.5
O=S(=O)(c1ccc2ccccc2c1)N1Cc2cc(Br)ccc2-n2nncc2C1	-2.1	/	1.3	0.6	/	/
c1ccc(Cn2nnnc2C2CN=C(c3ccccc3)c3ccccc3N2)cc1 (stereo unspecified)	-3.1	/	/	1.0	/	/
N#CCC[C@@H]1CC[C@]2(CCCN(Cc3ccncc3)C2)O1	-1.0	/	/	0.0	/	/
COc1cc(CCN)c(OC)cc1C	-4.1	/	-1.0	0.4	/	/
O=C(c1cccn2c(=O)c3cc(Cl)ccc3nc12)N1CCC2(CC1)OCCO2	0.9	-5.9	1.8	14.2*	57.7*	73.3*

Screens: PubChem BioAssay, The Scripps Research Institute Molecular Screening Center
